Laboratory results published in PubChem BioAssay (NCI).
This is part of a sample that, as a whole, favours compounds with a hit. Of some 83,000 tested, about 20% had one in any assay.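 Each cell line was grown in a 96-well plate and treated with one concentration of compound for 48 hours. Values below 10 were considered active.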 A number with no mark means an inactive call. The source made the active and inactive calls.

Assays:
Assay in all cases: NCI-60 one-dose screen, 48 h (100 = growth as untreated, 0 = no growth, -100 = all killed)
Conditions in all cases: 10 µM unless noted
NCI-H23 lung = test system: NCI-H23 lung
NCI-H226 lung = test system: NCI-H226 lung
NCI-H322M lung = test system: NCI-H322M lung
HOP-62 NSCLC = test system: HOP-62 NSCLC
NCI-H460 lung = test system: NCI-H460 lung
HOP-92 NSCLC = test system: HOP-92 NSCLC
NCI-H522 lung = test system: NCI-H522 lung
A549/ATCC NSCLC = test system: A549/ATCC NSCLC
786-0 renal = test system: 786-0 renal
COLO 205 colon = test system: COLO 205 colon
DU-145 prostate = test system: DU-145 prostate
K-562 leukemia = test system: K-562 leukemia
MALME-3M melanoma = test system: MALME-3M melanoma
MDA-MB-231 breast = test system: MDA-MB-231 breast
RXF 393 renal = test system: RXF 393 renal
SF-268 CNS = test system: SF-268 CNS
SF-295 CNS = test system: SF-295 CNS
SF-539 CNS = test system: SF-539 CNS
UACC-257 melanoma = test system: UACC-257 melanoma
M14 melanoma = test system: M14 melanoma

SMILES | growth (NCI-H23 lung) | growth (NCI-H226 lung) | growth (NCI-H322M lung) | growth (HOP-62 NSCLC) | growth (NCI-H460 lung) | growth (HOP-92 NSCLC) | growth (NCI-H522 lung) | growth (A549/ATCC NSCLC) | growth (786-0 renal) | growth (COLO 205 colon) | growth (DU-145 prostate) | growth (K-562 leukemia) | growth (MALME-3M melanoma) | growth (MDA-MB-231 breast) | growth (RXF 393 renal) | growth (SF-268 CNS) | growth (SF-295 CNS) | growth (SF-539 CNS) | growth (UACC-257 melanoma) | growth (M14 melanoma)
O=C(NCCN1CCOCC1)Nc1ccc(-c2cc3c(Nc4ccc(Oc5cccc(C(F)(F)F)c5)c(Cl)c4)ncnc3s2)cc1 | 27.4% | 26.3% | 18.7% | -26% (active) | -39.8% (active) | 16.4% | 27.3% | 4.01% (active) | -43% (active) | -56.7% (active) | 44.7% | -29.5% (active) | -57.5% (active) | 12% | -19.5% (active) | 29.3% | -58.5% (active) | -13.5% (active) | 26.4% | -50.5% (active)
CSc1nc(NCCN2CCOCC2)c(C#N)c(-c2cccc([N+](=O)[O-])c2)n1 | 97.1% | 106% | 92.9% | 89.4% | 100% | 101% | 85.7% | 99.5% | 101% | 111% | 106% | 100% | 98.7% | 86.3% | 103% | 96.7% | 99.1% | 90.3% | 98.2% | 101%
O=C(N=Nc1c(O)[nH]c2ccccc12)c1cc(-c2ccccc2)on1 | 95.8% | 96.8% | 111% | 102% | 102% | 96.2% | 90.7% | 107% | 104% | 122% | 113% | 104% | 100% | 93.1% | 118% | 101% | 98.2% | 97.4% | 106% | 104%
Nc1ccn(-c2ccc(Br)cc2)c(=O)n1 | 88.8% | 128% | 120% | 102% | 105% | 74.6% | 88.5% | 107% | 102% | 198% | 101% | 76.2% | 124% | 104% | 137% | 109% | 79.3% | 94.1% | 127% | 104%
c1csc(C2=NN3C(C2)c2ccccc2OC3c2ccncc2)c1 (stereo not given) | 89.8% | 85.8% | 93.1% | 106% | 100% | 87.4% | 87% | 96.2% | 98.7% | 112% | 97% | 99.2% | 86.9% | 89.1% | 105% | 89.5% | 96.1% | 96.7% | 96.5% | 105%
O=C(COc1cccc(/C=C2\COc3ccccc3C2=O)c1)Nc1nccs1 | 13.4% | 95.4% | 99.3% | 83.3% | 87.9% | -3.51% (active) | -30.5% (active) | 101% | 95.5% | 87.3% | 96.6% | -80.5% (active) | 54.2% | 83.7% | 48.3% | 70.1% | 112% | 83.7% | 86% | -78.2% (active)
COc1ccc(S(=O)(=O)N2CCN(C)CC2)cc1NC(=O)c1[nH]c(C)c2c1CCCCC2=O | 66.9% | 61.7% | 59.9% | 43.4% | 73.3% | 34.6% | 50.1% | 62.3% | 58.6% | 33.1% | 87.1% | 46.9% | 52% | 51.1% | 84.3% | 82% | 54.7% | 52.5% | 57.9% | 54.4%
CN1CCN(Cc2ccc(NC(=O)c3cncc(C#Cc4cncn5ccnc45)c3)cc2C(F)(F)F)CC1 | 63.1% | 34.4% | 105% | 81.4% | 64.3% | 38.8% | 47.3% | 74% | 87.5% | 32.3% | 86.2% | 4.35% (active) | 2.25% (active) | 54.5% | 90.4% | 92.4% | 91.7% | 52.4% | 58.4% | 7.22% (active)
